# Results as given in PubChem BioAssay.
# Where “and” joins values, the source holds several entries; their conditions need not be identical. Equal values may be shown once. Calls of active or inactive are those of the source. Cut-off read from the data, not from the text of the source, unless noted: active = parasite load remaining mostly below about 12% (no sharp cut-off); inactive = mostly above about 10%.
# Tests used:
# [1] = P. berghei load reduction in hepatocytes – cell-based, HepG2, luciferase luminescence, HepG2 viability, primary screen (AID 624349);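 note: 100% = mean of DMSO negative control wells on the same plate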; settings: P. berghei liver stage in HepG2, luciferase luminescence, concentration not given here; parasite load remaining: stronger effect = lower value; viability: measured here: HepG2 viability without parasites
# [2] = viability loss with induced miR-34 in A549 – imaging, A549 dox-inducible miR-34, nuclei and caspase counts, primary screen (AID 1347080;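 active = compounds whose cell count with miR-34 switched on is under 0.7 times the count with it off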); settings: A549 miR-34 inducible, Hoechst nuclei count, 48 h
# [3] = MELAS cybrid and Rieske KO viability enhancers – cell-based, MELAS cybrids, Rieske KO mouse fibroblasts, CellTiter-Glo, primary screen (AID 1508586;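 active = mean z-score across replicates of 1.96 or higher in either the MELAS or the Rieske mutant cell line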;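 note: z relative to plate mean and SD of compound and empty wells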); settings: low glucose
# [4] = target: NAD(+) hydrolase SARM1 (Homo sapiens) (UniProt Q6SZW1); experiment: blocking NAD cleavage by SARM1 SAM-TIR – cell lysate, NAD-Glo luminescence (AID 1508614;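 active = compound whose remaining NAD level is above about 45 nM, limit read from the data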;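 note: higher remaining NAD means stronger inhibition of SARM1 NADase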); settings: SAM-TIR HEK293T lysate NADase, at 1 µM, stronger effect = higher value
# Chain of NAD(+) hydrolase SARM1 (Homo sapiens) (Q6SZW1 whole entry, looked up): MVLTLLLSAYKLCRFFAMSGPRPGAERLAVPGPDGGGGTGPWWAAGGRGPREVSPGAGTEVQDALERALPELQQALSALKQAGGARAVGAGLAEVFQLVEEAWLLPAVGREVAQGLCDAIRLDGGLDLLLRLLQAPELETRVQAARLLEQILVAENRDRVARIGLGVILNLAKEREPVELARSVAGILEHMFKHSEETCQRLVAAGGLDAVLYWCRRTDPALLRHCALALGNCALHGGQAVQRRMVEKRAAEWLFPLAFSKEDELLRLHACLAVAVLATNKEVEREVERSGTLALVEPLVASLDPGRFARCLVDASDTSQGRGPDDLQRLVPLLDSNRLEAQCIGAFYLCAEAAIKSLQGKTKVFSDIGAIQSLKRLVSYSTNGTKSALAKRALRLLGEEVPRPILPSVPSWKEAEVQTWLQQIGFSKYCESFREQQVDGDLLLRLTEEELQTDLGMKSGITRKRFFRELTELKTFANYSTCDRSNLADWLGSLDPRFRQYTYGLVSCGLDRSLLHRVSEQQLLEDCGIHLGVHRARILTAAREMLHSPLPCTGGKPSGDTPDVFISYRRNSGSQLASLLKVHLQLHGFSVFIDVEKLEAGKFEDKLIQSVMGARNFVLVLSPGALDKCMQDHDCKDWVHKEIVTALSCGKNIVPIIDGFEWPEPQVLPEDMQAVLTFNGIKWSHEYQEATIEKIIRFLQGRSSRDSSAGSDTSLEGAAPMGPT
# [5] = galactose survival enhancers in mitochondrial complex I cybrids – cell-based, galactose medium, ATP luminescence, primary screen (AID 1645843;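 active = z-score of at least 1.8 in each of two replicates, scored against plate mean and spread of sample wells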;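 note: positive z means more ATP and so rescue of galactose-driven cybrid death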); settings: complex I mutant cybrid cells, 72 h, stronger effect = higher value
# [6] = stronger effect = lower value, cell number ratio, induced over uninduced
# [7] = measured here: relative caspase fold change +Dox/-Dox
# [8] = measured here: total cells with miR-34 induction, stronger effect = lower value
# [9] = measured here: total cells without miR-34 induction
# [10] = MELAS cybrid survival, CellTiter-Glo 48 h, stronger effect = higher value
# [11] = Rieske KO mouse fibroblast survival, CellTiter-Glo 72 h
SMILES,parasite load remaining [1],viability [1],"fold change [2, 6]","fold change [2, 7]","cell count [2, 8]","cell count [2, 9]","z-score [3, 10]","z-score [3, 11]",remaining NAD [4],z-score [5]
NCc1ccccc1CC(=O)N[C@@H]1C(=O)N2C(C(=O)O)=C(CSc3nnnn3CC(=O)O)CS[C@H]12,167% (inactive) and 62% (inactive),121% and 87.5%,0.949 (inactive),1.15,8230,8670,0.404 (inactive),-0.0556,10 nM (inactive),–
COc1ccc2nc(Cn3cnc4cc(F)ccc4c3=O)[nH]c2c1,–,–,0.891 (inactive),1.56,7880,8840,-0.0496 (inactive),-0.0588,–,-0.39 (inactive)
CO[C@H]1C[C@H](O[C@H]2[C@H](C)[C@@H](O[C@@H]3O[C@H](C)C[C@H](N(C)C)[C@H]3OC(C)=O)[C@@H](C)C[C@@]3(CO3)C(=O)[C@H](C)[C@@H](OC(C)=O)[C@@H](C)[C@@H](C)OC(=O)[C@@H]2C)O[C@@H](C)[C@@H]1OC(C)=O,27.9% (inactive) and 46.8% (inactive),46.5% and 147%,0.951 (inactive) and 0.962 (inactive),1.2 and 1.02,9570 and 9780,10100 and 10200,0.411 (inactive) and -0.389 (inactive),-0.0819 and -0.533,–,0.095 (inactive)
CC1(C)S[C@@H]2[C@H](NC(=O)[C@H](NC(=O)N3CCNC3=O)c3ccccc3)C(=O)N2[C@H]1C(=O)O,109% (inactive),98.7%,0.917 (inactive),1.11,9220,10100,0.409 (inactive),-0.381,10 nM (inactive),–
